Compound activity from PubChem BioAssay.
Most compounds without a hit are left out; they make up all but 4% or so of the library.
KKLEB tox – cytotoxicity in KKLEB CF airway cells, primary screen, cytotoxicity control for CF NF-kB inhibitor project, cell-based, uHTS, fluorescence assay plates. 360,000 compounds, 0.36% hits. KKLEB CF airway cells viability, ATPlite luminescence, overnight; stronger effect = lower value; cells stimulated with P. aeruginosa culture filtrate. activity change (cytotoxicity), % at 5 µM;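 active = corrected activity change at or below -50% at 5 µM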
TROY signal inh – inhibitors of TROY-driven NF-kB signaling, primary screen, Q293 LMP1-TROYcd cells, NF-kB luciferase, uHTS | inhibition, % at 10 µM | Q293 LMP1-TROYcd NF-kB luciferase reporter, 4 h | 360,000 compounds, 0.98% hits;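 active = compounds whose plate-normalised and pattern-corrected inhibition of the luciferase reporter signal at the single screening dose is 50% or more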
TWEAK Fn14 block – inhibitors of TWEAK-Fn14 signaling, primary screen, luciferase reporter cells, uHTS. TWEAK-stimulated Fn14 reporter cells, luciferase luminescence, 8 h. inhibition, % at 10 µM. 360,000 compounds, 2% hits; in the data active = inhibition above about 50%
HIF-2a inh – HIF-2a reporter inhibitors, primary screen, luminescence, 786-0 RCC cells | 786-0 RCC cells HIF-2a reporter, luciferase luminescence, overnight | 360,000 compounds, 0.72% hits | inhibition, % at 18.8 µM;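 active = inhibition of the luminescence signal of 40% or more relative to plate controls, in a single-dose primary screen at 18.75 µM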
Peg3 prom inh – Peg3 promoter-driven luciferase inhibitors, primary screen, cell-based, HeLa, luciferase luminescence. inhibition, % at 20 µM. AID 588405, 2011. HeLa PEG-Prom luciferase reporter, overnight. 360,000 compounds, 1.7% hits;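 active = inhibition of at least 50% at 20 µM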
CF NFkB inh – inhibitors of PAF-induced NF-kB signaling, primary screen, cell-based, GFP fluorescence, uHTS; KKLEB NF-kB-GFP reporter, GFP fluorescence overnight; inhibition, % at 5 µM; 360,000 compounds, 0.86% hits; AID 588850, 2011;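 active = at least 50% inhibition at 5 µM, scaled per plate between neutral and stimulator controls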;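 note: PAF is a Pseudomonas aeruginosa culture filtrate used as stimulus; plate controls were PAF-stimulated DMSO wells for no effect and unstimulated DMSO wells for full effect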
The depositor's hits bear a star.

Screening CC(C)C[C@H](NC(=O)c1nc[nH]c1C(=O)NC(c1ccccc1)c1ccccc1)C(=O)OC(C)(C)C returned KKLEB tox -2, TROY signal inh 28, TWEAK Fn14 block 34, HIF-2a inh 35, Peg3 prom inh 84* and CF NFkB inh 34.
Screening CN(C)CCNC(=O)COc1ccc(C23CC4CC(CC(C4)C2)C3)cc1 returned KKLEB tox -32, TROY signal inh 5, TWEAK Fn14 block -18, HIF-2a inh 8, Peg3 prom inh 97* and CF NFkB inh 26.
Screening COc1ccc(C(=O)N2CCC(C(=O)N3CCN(c4ccc(OC)cc4)CC3)CC2)cc1 returned KKLEB tox -15, TROY signal inh -7, TWEAK Fn14 block 7, HIF-2a inh 1, Peg3 prom inh 10 and CF NFkB inh -7.
`COc1ccc(-c2cc(NC(C)=O)c3ncc(-c4cccc(C(C)=O)c4)n3c2)cc1OC` gave KKLEB tox 5, TROY signal inh 62*, TWEAK Fn14 block 4, HIF-2a inh -19, Peg3 prom inh 36 and CF NFkB inh -47.
COc1ccc(/C=C2/SC(=S)N(CCC(=O)O)C2=O)cc1 was read as KKLEB tox 0, TROY signal inh 39, TWEAK Fn14 block 85*, HIF-2a inh 85*, Peg3 prom inh 19 and CF NFkB inh 10.
`Cn1c(CC(=O)Nc2ccc(Cl)c(Cl)c2)nnc1SCC(=O)N1CCN(c2ccccc2)CC1` gave KKLEB tox -18, TROY signal inh 29, TWEAK Fn14 block 51*, HIF-2a inh 3, Peg3 prom inh 27 and CF NFkB inh 48.
Screening CCN1C(=O)N[C@@H](c2cccc(C(F)(F)F)c2)[C@H](C(C)=O)[C@H]1C returned KKLEB tox -6, TROY signal inh 13, TWEAK Fn14 block 0, HIF-2a inh 8, Peg3 prom inh 11 and CF NFkB inh -10.
For CC1/C(=N/O)CC(c2ccccc2)NC1c1ccccc1 (configuration not stated) the results were KKLEB tox -5, TROY signal inh 9, TWEAK Fn14 block -11, HIF-2a inh 17, Peg3 prom inh 14 and CF NFkB inh 0.
For COc1cc(C#Cc2c(-c3ccccc3)n(C)c3ccccc23)cc(OC)c1 the results were KKLEB tox 0, TROY signal inh -11, TWEAK Fn14 block 9, HIF-2a inh 5, Peg3 prom inh 7 and CF NFkB inh 15.
For Cc1ccc(-c2nn(-c3ccccc3)cc2CO)cc1 the results were KKLEB tox 5, TROY signal inh -38, TWEAK Fn14 block -3, HIF-2a inh -217, Peg3 prom inh -263 and CF NFkB inh -2.
Screening Cc1ccc(/C=N/Nc2nncc(-c3ccccc3)n2)o1 returned KKLEB tox 1, TROY signal inh -51, TWEAK Fn14 block 5, HIF-2a inh -92, Peg3 prom inh -119 and CF NFkB inh -2.
For COc1cc(O)c(C(=O)/C=C/c2ccccc2)c(OC)c1 the results were KKLEB tox -8, TROY signal inh -9, TWEAK Fn14 block 74*, HIF-2a inh -41, Peg3 prom inh 61* and CF NFkB inh 14.
For Cc1ccc2c(Cl)cc(Cl)c(OCC(=O)Nc3cc(S(=O)(=O)N(C)C)ccc3C)c2n1 the results were KKLEB tox -5, TROY signal inh 38, TWEAK Fn14 block 80*, HIF-2a inh 21, Peg3 prom inh 48 and CF NFkB inh 20.
O=C(C[C@H]1C/C=C\CC[C@@H](Cc2ccc(F)cc2)C(=O)O[C@@H](c2ccccc2)CNC1=O)N[C@@H](CO)Cc1ccccc1 was read as KKLEB tox -9, TROY signal inh 1, TWEAK Fn14 block -10, HIF-2a inh -1, Peg3 prom inh 88* and CF NFkB inh -4.
For CC(C)(C)N1C(=O)c2ccc(C(=O)Nc3cc(C(=O)O)cc(C(=O)O)c3)cc2C1=O the results were KKLEB tox 10, TROY signal inh 16, TWEAK Fn14 block 99*, HIF-2a inh 4, Peg3 prom inh -8 and CF NFkB inh -7.
`C=CCN(c1ccccc1OC)S(=O)(=O)c1cccc(C(=O)NCC(c2ccc(OC)cc2)N2CCCC2)c1` (configuration not stated) gave KKLEB tox -2, TROY signal inh -15, TWEAK Fn14 block 4, HIF-2a inh 0, Peg3 prom inh 6 and CF NFkB inh 13.
Screening O=C(Nc1ccc2c(c1)CCC2)c1cc(S(=O)(=O)Nc2ccc(F)cc2)c(Cl)cc1Cl returned KKLEB tox 10, TROY signal inh 37, TWEAK Fn14 block 52*, HIF-2a inh -43, Peg3 prom inh 2 and CF NFkB inh -7.
For CC(=O)Nc1nc(-c2ccc([N+](=O)[O-])cc2)cs1 the results were KKLEB tox 22, TROY signal inh -41, TWEAK Fn14 block -6, HIF-2a inh -62, Peg3 prom inh -38 and CF NFkB inh -32.
For Cc1ccc(/C=N/NC(=O)c2ccccn2)s1 the results were KKLEB tox 1, TROY signal inh 5, TWEAK Fn14 block 51*, HIF-2a inh -65, Peg3 prom inh -85 and CF NFkB inh 1.
`COC(=O)c1cc(=O)nc(NN=C2c3ccccc3-c3ccccc32)s1` gave KKLEB tox -3, TROY signal inh 16, TWEAK Fn14 block 61*, HIF-2a inh -42, Peg3 prom inh 40 and CF NFkB inh 18.
For Cc1ccc(S(=O)(=O)C(CNC(=O)C(C)C)c2cccs2)cc1 (configuration not stated) the results were KKLEB tox 1, TROY signal inh 13, TWEAK Fn14 block -9, HIF-2a inh 17, Peg3 prom inh -2 and CF NFkB inh 6.
`CC[N+](C)(CC)CCOC(=O)C(O)(c1ccccc1)C1CCCCC1` (configuration not stated) gave KKLEB tox 6, TROY signal inh 12, TWEAK Fn14 block 1, HIF-2a inh 29, Peg3 prom inh -10 and CF NFkB inh 54*.
Screening CCOc1ccc(C2C(C#N)=C(N)SC(N)=C2C#N)cc1OCC returned KKLEB tox 2, TROY signal inh 16, TWEAK Fn14 block 2, HIF-2a inh 2, Peg3 prom inh 14 and CF NFkB inh 5.
Screening CCCC1(c2ccccc2)NC(=O)NC1=O (configuration not stated) returned KKLEB tox 1, TROY signal inh 9, TWEAK Fn14 block 6, HIF-2a inh 15, Peg3 prom inh 7 and CF NFkB inh 1.
